# From PubChem BioAssay
# Experiment: small molecules captured by biotinylated probe aFST – biochemical, small-molecule microarray, fluorescence 635/667, stem cell growth factor project, primary screen (AID 1086);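 also: score merges 667 nm fluorescence with signal-to-noise of each printed compound spot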
# Conditions: higher = more signal
row,SMILES,composite z-score
1,CCOC(=O)C[C@H]1[C@H](OC(=O)c2ccc(C(=O)c3ccccc3)cc2)[C@@H](NC(=O)C2CCCCC2)c2cc(OCCCO)ccc2N1C(=O)c1ccccc1,0.253
2,Cc1ccc(S[C@]2(C(=O)NCC(C)C)CC(=O)N(Cc3ccccc3Cl)[C@@H]2c2ccc(CO)cc2)cc1,-0.982
3,COc1cccc(C(=O)O[C@H]2CC[C@]3(C)C4=C(CCC3C2(C)C)[C@]2(C)CC[C@H]([C@H](C)CCCC(C)C)[C@@]2(C)CC4)c1 (some centres undefined),0.169

# Experiment: binders of probe aHhip on microarray, primary screen, stem cell growth factor project, biochemical, small-molecule microarray, fluorescence 635/667 (AID 1087);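 also: score merges spot fluorescence at 667nm with spot signal to noise ratio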
# Conditions: higher = more signal
row,SMILES,composite z-score
1,O=c1cccc(CCc2ccccc2)o1,0.0251
2,COc1ccc([Si](C)(C)[C@H]2[C@H](CCn3cc(CCO)nn3)O[C@@]3(C(=O)N(Cc4ccc(N5CCOC5=O)cc4)c4ccccc43)[C@@H]2C)cc1,-0.236
3,C=CC[C@@H](OC(=O)Nc1ccc(OC)cc1)c1ccc(O)c2ccccc12,-0.0296
4,CC(c1ccccc1)C(O)C1C=CC2C(=O)NC(=O)C2N1Nc1ccccn1 (centres undefined),-0.271
5,CC(C)CNC(=O)[C@@H]1c2ccccc2C(=O)N(Cc2cc(C(F)(F)F)cc(C(F)(F)F)c2)[C@H]1c1ccc(CO)cc1,0.224
6,C[C@]1(C(=O)NCc2ccccc2)c2ccccc2C(=O)N(Cc2cc(F)cc(C(F)(F)F)c2)[C@H]1c1ccc(CO)cc1,-0.0994
7,O=C1O[C@H](c2ccccc2)[C@H](c2ccccc2)N2[C@H]1[C@@H](C(=O)Nc1nc3ccccc3s1)[C@]1(C(=O)Nc3ccccc31)[C@H]2c1ccc(O)cc1,-0.149
8,CN(C)CCCNC(=O)[C@@]1(Cc2ccccc2I)c2ccccc2C(=O)N(Cc2ccccc2C(F)(F)F)[C@H]1c1ccc(CO)cc1,-0.0645
9,CCCCCN1CC=CC23O[C@@H]4C=CCOC(=O)[C@@H]4[C@H]2C(=O)N(CCCO)[C@@H]3C1=O (some centres undefined),-0.236
10,C=C(CCCC)/C(=C/C[C@H](OC(C)=O)c1ccc(CO)o1)c1cnc2ccccc2c1,0.0505
11,CC(C)NC(=O)[C@@]1(Cc2ccccc2I)c2ccccc2C(=O)N(Cc2ccccc2)[C@H]1c1ccc(CO)cc1,0.0401
12,O=C1C2C=CC(C(O)c3ccc(B(O)O)cc3)N(Nc3ccccc3)C2C(=O)N1c1ccccc1 (centres undefined),-0.299
13,O=C1C[C@]2(c3ccc([N+](=O)[O-])cc3)C(=O)N(CC(F)(F)F)c3cc(CO)ccc3[C@H]2N1CC12CC3CC(CC(C3)C1)C2,-0.249
14,N#Cc1ccc(NN2C(C(O)c3cccs3)C=CC3C(=O)N(c4ccccc4)C(=O)C32)cc1 (centres undefined),-0.236
15,COCCOC(=O)N1C(=O)[C@@]2(c3cc(C#CCNC(N)=O)ccc31)[C@H](C(=O)N1CCc3cc(OC)c(OC)cc3C1)[C@H]1C(=O)O[C@H](c3ccccc3)[C@H](c3ccccc3)N1[C@@H]2c1ccc(OCCO)cc1,0.12
16,CC(=O)Nc1cc(Br)ccc1C(=O)O,-0.221
17,C=CCOC(=O)[C@@H]1[C@H]2C(=O)O[C@H](c3ccccc3)[C@H](c3ccccc3)N2[C@H](c2ccc(OCCOC(=O)[C@@H]3C[C@@H]4C(=O)N[C@@H](Cc5ccccc5)C(=O)N4[C@@H]3c3cccc(OCCO)c3)cc2)[C@@]12C(=O)Nc1ccc(I)cc12,-0.0196
18,[N-]=[N+]=NCc1ccccc1C[C@]1(C(=O)O)N=C(c2ccc(OCCCO)cc2)O[C@H]1c1ccccc1CN=[N+]=[N-],-0.239

row,SMILES,composite z-score
1,NCCCCCNC(=O)[C@H]1C[C@H]2C(=O)NCC(=O)N2[C@H]1c1cccc(OCCO)c1,0.165
2,COc1cc2c(cc1OC)CN(C(=O)[C@@H]1[C@H]3C(=O)O[C@H](c4ccccc4)[C@H](c4ccccc4)N3[C@H](c3ccccc3OCCO)[C@@]13C(=O)Nc1ccc(C#CCNC(N)=O)cc13)CC2,-0.074
3,C=C(COC)C(=O)CC[C@H](OC(C)=O)c1cccc(OCCO)c1,-0.291
4,CCOC(=O)C[C@H]1[C@H](OC(=O)Cc2ccc3c(c2)OCO3)[C@@H](NC(=O)C2CCCCC2)c2cc(OCCCO)ccc2N1C(=O)Cc1ccc(OC)cc1,0.0515
5,COCCOC(=O)N1C(=O)[C@@]2(c3cc(C#CCNC(N)=O)ccc31)[C@H](c1ccc(OCCO)cc1)N1[C@H](c3ccccc3)[C@H](c3ccccc3)OC(=O)[C@H]1[C@@H]2C(=O)N1CCc2cc(OC)c(OC)cc2C1,0.327
6,COCCOC(=O)N1C(=O)[C@@]2(c3cc(C#CC4(O)CCCCCC4)ccc31)[C@H](C(=O)N1CCCCCCC1)[C@H]1C(=O)O[C@H](c3ccccc3)[C@H](c3ccccc3)N1[C@@H]2c1ccccc1OCCO,1.04
7,C=C(COC)/C(=C/C[C@H](OC(=O)c1ccncc1)c1cccc(OCCO)c1)c1cc(C(=O)OC)ccc1OC,0.0505
8,COc1c(C)cc(-c2cc3c(c(-c4ccc(Oc5ccccc5)cc4)n2)[Si](C(C)C)(C(C)C)OC3)cc1C,-0.353
9,CCOC(=O)C1=CCC(c2ccc(C#N)cc2)N(S(=O)(=O)c2ccc(C)cc2)C1 (centres undefined),0.11
10,CCOC(=O)C1=C[C@@H](C(C)C)N(S(=O)(=O)c2ccc(C)cc2)[C@H]1c1ccc(C(C)C)cc1,-0.0754
11,CCOC(=O)C1=CCC(C(C)(C)C)N(S(=O)(=O)c2ccc(C)cc2)C1 (centres undefined),0.0139
12,CCCCC=C[C@@H](NC(=O)c1ccco1)c1ccccc1,0.525
13,CC(C)(C)N1CC=CC23O[C@@H]4C=CCOC(=O)[C@@H]4[C@H]2C(=O)N(CCCCCO)[C@@H]3C1=O (some centres undefined),-0.339
14,O=C1C=CC(=O)[C@@H]2CC(COc3ccccc3)=C3[C@@H](CCc4ccccc4)OB(O)C[C@@H]3[C@H]12,0.176
15,Cc1ccccc1C(O)C1C=CC2C(=O)N(C)C(=O)C2N1N1CCCCC1 (centres undefined),-0.0296
16,CCOC(=O)C[C@H]1[C@H](OC(=O)c2ccc(C(=O)c3ccccc3)cc2)[C@@H](NC(=O)C2CCCCC2)c2cc(OCCCO)ccc2N1C(=O)c1ccccc1,0.682
17,Cc1ccc(S[C@]2(C(=O)NCC(C)C)CC(=O)N(Cc3ccccc3Cl)[C@@H]2c2ccc(CO)cc2)cc1,-0.284
18,COc1cccc(C(=O)O[C@H]2CC[C@]3(C)C4=C(CCC3C2(C)C)[C@]2(C)CC[C@H]([C@H](C)CCCC(C)C)[C@@]2(C)CC4)c1 (some centres undefined),0.0722
